Assay results published in PubChem BioAssay (EPA / NIEHS).
Results filed as inconclusive are left out. Calls of active or inactive are those of the source. The calls were made as follows, unless noted: active = hit-call score of the fitted dose curve at least 0.9, where 1 is the maximum; inconclusive = response in the unintended direction; inactive = score below 0.9.

Columns and labels:
[1] = ATG_TCF_b_cat_CIS: Attagene CIS-FACTORIAL HepG2 Assay for human T-Cell-Factor with beta-catenin (TCF/b-cat) (AID 2282965; active = hit-call score of the fitted dose curve at least 0.9, where 1 is the maximum; inactive = score below 0.9); details: HepG2 TCF/beta-catenin cis-reporter transcription, actives raise or lower the signal
Outline: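 Endogenous transcription factor activity is captured through cis-promoter reporter constructs transiently introduced into human HepG2 liver cells. Induced reporter mRNA is measured after 24 h and fitted bidirectionally relative to DMSO.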

[2] = ATG_TAL_CIS: Attagene CIS-FACTORIAL HepG2 Assay for human TAL Basal Promoter (AID 2282966; active = hit-call score of the fitted dose curve at least 0.9, where 1 is the maximum; inactive = score below 0.9;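 also: background control endpoint measuring basal TAL promoter reporter mRNA not a specific factor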); details: HepG2 Attagene cis-factorial TAL promoter reporter; actives raise or lower the signal
Outline: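 Readout: reporter mRNA, fluorescence by CE. System: HepG2, transient multi-reporter transfection, endogenous TF activity. Exposure: 24 h. Analysis: bidirectional, DMSO-normalized; background control.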

[3] = ATG_TGFb_CIS: Attagene CIS-FACTORIAL HepG2 Assay for human Transforming Growth Factor (TGF) (AID 2282967; active = hit-call score of the fitted dose curve at least 0.9, where 1 is the maximum; inactive = score below 0.9); details: HepG2 Attagene CIS TGFb reporter, mRNA transcription; actives raise or lower the signal
Outline: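 Liver HepG2 line, cis-factorial reporter panel, 24 h dosing. Quantitation: RT-PCR products labeled with 6-FAM, cut with HpaI, resolved by capillary electrophoresis; DMSO-referenced bidirectional analysis.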

[4] = ATG_VDRE_CIS: Attagene CIS-FACTORIAL HepG2 Assay for human Vitamin D Receptor Element (VDRE) (AID 2282968; active = hit-call score of the fitted dose curve at least 0.9, where 1 is the maximum; inactive = score below 0.9); details: HepG2 VDRE cis-reporter transcription, actives raise or lower the signal
Outline: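 In transiently transfected HepG2 liver cells, gain or loss of reporter mRNA after 24 h exposure is scored relative to DMSO, using fluorescence detection by capillary electrophoresis of RT-PCR products.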

[5] = target: Estrogen receptor (Homo sapiens) (UniProt P03372); test: ATG_ERa_TRANS: Attagene TRANS-FACTORIAL HepG2 Assay for human Estrogen Receptor alpha (ERa) (AID 2282970); details: HepG2 Attagene TRANS ERa GAL4 reporter, mRNA
Outline: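 Transactivation via ERa-Gal4 chimera in HepG2; 24 hour incubation; reporter mRNA detected by fluorescence RT-PCR and capillary electrophoresis.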

[6] = target: X-box-binding protein 1 (Homo sapiens) (UniProt P17861); test: ATG_Xbp1_CIS: Attagene CIS-FACTORIAL HepG2 Assay for human X-box Binding Protein 1 (XBP1) (AID 2282972; active = hit-call score of the fitted dose curve at least 0.9, where 1 is the maximum; inactive = score below 0.9); details: HepG2 XBP1 cis-element reporter, Attagene multiplex; actives raise or lower the signal
Outline: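 Fluorescence-labelled cDNA fragments from reporter transcripts, separated by capillary electrophoresis, give the signal. Source: HepG2 cells transfected with promoter-driven reporter units, harvested 24 h post-dose. DMSO served as reference for bidirectional curve fitting.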

[7] = ATG_M_19_TRANS: Attagene TRANS-FACTORIAL HepG2 Assay for M19 Transcription Factor (Internal Marker) (AID 2282974); details: HepG2 Attagene TRANS-FACTORIAL M19 internal marker reporter
Outline: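 Background-control readout: after 24 h chemical exposure of transfected HepG2 carrying GAL4-driven reporter units, RNA was reverse-transcribed, amplified, fluorescently labeled and sized by capillary electrophoresis; gain-of-signal fit against DMSO.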

[8] = ATG_GAL4_TRANS: Attagene TRANS-FACTORIAL HepG2 Assay for GAL4 (Internal Marker) (AID 2282976); details: HepG2 Attagene TRANS GAL4 internal marker reporter
Outline: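 Fluorescence from capillary electrophoresis of labelled RT-PCR products quantifies reporter mRNA induction after 24 h dosing of HepG2 cells carrying transfected GAL4-UAS reporter transcription units. Vehicle DMSO serves as baseline.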

[9] = target: Oxysterols receptor LXR-alpha (Homo sapiens) (UniProt Q13133); test: ATG_LXRa_TRANS: Attagene TRANS-FACTORIAL HepG2 Assay for human Liver X Receptor alpha (LXRa) (AID 2282980); details: HepG2 Attagene TRANS reporter, LXRa transactivation
Outline: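 Transient HepG2 transfectants, 24 h dosing, RT-PCR/CE mRNA reporter quantitation; gain-of-signal vs DMSO.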

[10] = target: Transcriptional activator Myb (Homo sapiens) (UniProt P10242); test: ATG_Myb_CIS: Attagene CIS-FACTORIAL HepG2 Assay for human Myeloblastosis (Myb) Proto-Oncogene Transcription Factor (AID 2282986; active = hit-call score of the fitted dose curve at least 0.9, where 1 is the maximum; inactive = score below 0.9); details: HepG2 Attagene CIS-FACTORIAL Myb reporter transcription; actives raise or lower the signal
Outline: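 Reporter mRNA is quantified by RT-PCR and capillary electrophoresis 24 h after dosing HepG2 cells transfected with cis-regulated reporter units, which track endogenous transcription factor activity. Gain and loss of signal are fitted versus DMSO baseline.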

[11] = target: Glucocorticoid receptor (Homo sapiens) (UniProt P04150); test: ATG_GR_TRANS: Attagene TRANS-FACTORIAL HepG2 Assay for human Glucocorticoid Receptor (GR) (AID 2282978); details: HepG2 Attagene TRANS GR reporter, mRNA transcription;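 also: activators score as hits since higher reporter transcript over DMSO is fitted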
Outline: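 Readout is reporter transcript from a chimeric GR-Gal4 acting on GAL4-UAS in transfected human HepG2 liver cells after 24 h exposure, quantified by RT-PCR and capillary electrophoresis. Activation fitted upward against DMSO.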

[12] = target: Bile acid receptor (Homo sapiens) (UniProt Q96RI1); test: ATG_FXR_TRANS: Attagene TRANS-FACTORIAL HepG2 Assay for Farnesoid X Receptor (FXR) (AID 2282979); details: HepG2 Attagene TRANS FXR-GAL4 reporter transcription;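 also: hits raise reporter mRNA above DMSO so AC50 marks FXR activation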
Outline: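 Chimeric FXR-GAL4 activity in transiently transfected human HepG2 liver cells is scored as induction of reporter mRNA after 24 h of dosing. Detection uses RT-PCR with fluorescent labelling and capillary electrophoresis, with DMSO serving as baseline.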

[13] = target: Oxysterols receptor LXR-beta (Homo sapiens) (UniProt P55055); test: ATG_LXRb_TRANS: Attagene TRANS-FACTORIAL HepG2 Assay for human Liver X Receptor beta (LXRb) (AID 2282981); details: HepG2 Attagene TRANS GAL4-LXRb reporter, mRNA
Outline: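 Cells: HepG2, transiently transfected with GAL4-UAS reporter units plus LXRb-Gal4 fusion. Treatment: 24 h. Detection: reporter mRNA by RT-PCR, 6-FAM labelling, HpaI digestion, capillary electrophoresis.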

[14] = ATG_M_06_TRANS: Attagene TRANS-FACTORIAL HepG2 Assay for M06 Transcription Factor (Internal Marker) (AID 2282983); details: HepG2 Attagene TRANS M06 internal marker reporter;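 also: reporter transcript level by RT-PCR then capillary electrophoresis fluorescence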
Outline: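 Measured by capillary electrophoresis of fluorescently labelled RT-PCR products, this endpoint reflects reporter mRNA in HepG2 cells harbouring exogenous NR-GAL4 reporter constructs after 24 h exposure, with DMSO as baseline.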

[15] = ATG_M_32_TRANS: Attagene TRANS-FACTORIAL HepG2 Assay for M32 Transcription Factor (Internal Marker) (AID 2282984); details: HepG2 Attagene TRANS M32 internal marker reporter;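 also: transcript level of a background control reporter unit measured by RT-PCR and capillary electrophoresis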
Outline: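 Using transiently transfected HepG2 cells exposed to test chemicals for 24 h, reporter transcripts are converted to labelled cDNA fragments and quantified by capillary electrophoresis. DMSO defines the activity baseline.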

[16] = target: Hepatocyte nuclear factor 4-alpha (Homo sapiens) (UniProt P41235); test: ATG_HNF4a_TRANS: Attagene TRANS-FACTORIAL HepG2 Assay for human Hepatocyte Nuclear Factor 4 alpha (HNF4a) (AID 2282982); details: HepG2 HNF4a transactivation reporter, mRNA readout
Outline: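 Transfected HepG2 reporter cells are dosed for 24 h; reporter RNA is reverse-transcribed, amplified, fluorescently labelled and HpaI-digested before CE sizing. Positive-direction fit against DMSO.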

[17] = target: Estrogen-related receptor gamma (Homo sapiens) (UniProt P62508); test: ATG_ERRg_TRANS: Attagene TRANS-FACTORIAL HepG2 Assay for human Estrogen-Related Receptor gamma (ERRg) (AID 2282977); details: HepG2 Attagene TRANS reporter, ERRg transactivation;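 also: hits increase reporter signal over DMSO so potencies reflect activators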
Outline: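 HepG2 cells transiently transfected with multiplexed GAL4-UAS reporter units and chimeric NR-Gal4 constructs were exposed to test chemicals for 24 h. Reporter mRNA was measured by RT-PCR, 6-FAM primer extension, HpaI digestion and capillary electrophoresis; gain-of-signal versus DMSO.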

[18] = target: Nuclear receptor subfamily 4 group A member 2 (Homo sapiens) (UniProt P43354); test: ATG_NURR1_TRANS: Attagene TRANS-FACTORIAL HepG2 Assay for human Nuclear Receptor Related Protein 1 (NURR1) (AID 2282985); details: HepG2 Attagene TRANS reporter, mRNA readout
Outline: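 Cells: HepG2, transiently transfected. Exposure: 24 h. Detection: fluorescence of labelled RT-PCR products separated by capillary electrophoresis; upward fit versus DMSO.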

Chain of Estrogen receptor (Homo sapiens) (P03372 whole entry, looked up, the tested form may be a part): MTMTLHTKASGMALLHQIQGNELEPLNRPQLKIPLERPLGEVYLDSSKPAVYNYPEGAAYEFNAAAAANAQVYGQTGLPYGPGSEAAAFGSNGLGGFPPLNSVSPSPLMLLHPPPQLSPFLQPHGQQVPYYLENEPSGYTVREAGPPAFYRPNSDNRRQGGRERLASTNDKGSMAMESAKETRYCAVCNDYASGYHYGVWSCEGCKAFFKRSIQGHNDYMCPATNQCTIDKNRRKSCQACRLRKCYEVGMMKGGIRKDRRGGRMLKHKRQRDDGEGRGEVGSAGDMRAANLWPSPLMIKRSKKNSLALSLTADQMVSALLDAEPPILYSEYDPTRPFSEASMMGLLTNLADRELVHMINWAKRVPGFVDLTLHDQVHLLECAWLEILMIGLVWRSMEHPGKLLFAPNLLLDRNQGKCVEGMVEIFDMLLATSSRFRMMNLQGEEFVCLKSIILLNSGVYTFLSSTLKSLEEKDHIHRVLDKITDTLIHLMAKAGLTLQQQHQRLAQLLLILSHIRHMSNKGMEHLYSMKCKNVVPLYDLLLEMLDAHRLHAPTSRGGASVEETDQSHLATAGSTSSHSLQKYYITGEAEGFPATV
Chain of Bile acid receptor (Homo sapiens) (Q96RI1 whole entry, looked up, the tested form may be a part): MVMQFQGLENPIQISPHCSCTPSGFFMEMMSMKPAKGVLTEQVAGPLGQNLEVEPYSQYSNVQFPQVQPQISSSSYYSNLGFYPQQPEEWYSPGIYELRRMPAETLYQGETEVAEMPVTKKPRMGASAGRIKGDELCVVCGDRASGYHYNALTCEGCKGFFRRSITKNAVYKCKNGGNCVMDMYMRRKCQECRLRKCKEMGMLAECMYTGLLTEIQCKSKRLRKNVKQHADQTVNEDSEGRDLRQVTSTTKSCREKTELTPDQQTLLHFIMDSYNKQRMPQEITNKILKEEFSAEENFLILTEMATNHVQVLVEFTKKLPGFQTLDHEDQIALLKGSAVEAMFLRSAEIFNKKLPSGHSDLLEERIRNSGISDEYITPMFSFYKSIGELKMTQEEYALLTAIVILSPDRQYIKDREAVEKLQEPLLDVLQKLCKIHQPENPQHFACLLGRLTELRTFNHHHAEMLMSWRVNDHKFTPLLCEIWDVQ
Chain of Glucocorticoid receptor (Homo sapiens) (P04150 whole entry, looked up, the tested form may be a part): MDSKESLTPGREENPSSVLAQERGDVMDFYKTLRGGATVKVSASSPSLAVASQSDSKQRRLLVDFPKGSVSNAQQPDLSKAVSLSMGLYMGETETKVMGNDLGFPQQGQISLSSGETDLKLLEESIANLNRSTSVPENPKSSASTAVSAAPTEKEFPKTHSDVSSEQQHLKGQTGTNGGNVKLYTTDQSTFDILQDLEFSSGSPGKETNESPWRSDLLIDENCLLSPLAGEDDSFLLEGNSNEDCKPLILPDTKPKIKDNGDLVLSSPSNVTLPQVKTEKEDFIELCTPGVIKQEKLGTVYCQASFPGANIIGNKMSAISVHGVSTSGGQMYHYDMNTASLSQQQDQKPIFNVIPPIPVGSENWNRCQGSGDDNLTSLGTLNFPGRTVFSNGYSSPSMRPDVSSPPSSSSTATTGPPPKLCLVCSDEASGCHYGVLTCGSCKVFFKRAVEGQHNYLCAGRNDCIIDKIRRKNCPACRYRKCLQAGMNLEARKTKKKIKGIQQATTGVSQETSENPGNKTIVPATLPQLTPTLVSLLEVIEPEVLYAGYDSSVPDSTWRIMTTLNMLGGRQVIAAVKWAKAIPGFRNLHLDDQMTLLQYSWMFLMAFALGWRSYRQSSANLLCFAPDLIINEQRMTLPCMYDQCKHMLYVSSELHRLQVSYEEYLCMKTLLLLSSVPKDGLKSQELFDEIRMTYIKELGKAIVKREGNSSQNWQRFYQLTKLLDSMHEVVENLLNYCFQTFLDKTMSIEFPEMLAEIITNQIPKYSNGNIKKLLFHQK
Chain of Hepatocyte nuclear factor 4-alpha (Homo sapiens) (P41235 whole entry, looked up): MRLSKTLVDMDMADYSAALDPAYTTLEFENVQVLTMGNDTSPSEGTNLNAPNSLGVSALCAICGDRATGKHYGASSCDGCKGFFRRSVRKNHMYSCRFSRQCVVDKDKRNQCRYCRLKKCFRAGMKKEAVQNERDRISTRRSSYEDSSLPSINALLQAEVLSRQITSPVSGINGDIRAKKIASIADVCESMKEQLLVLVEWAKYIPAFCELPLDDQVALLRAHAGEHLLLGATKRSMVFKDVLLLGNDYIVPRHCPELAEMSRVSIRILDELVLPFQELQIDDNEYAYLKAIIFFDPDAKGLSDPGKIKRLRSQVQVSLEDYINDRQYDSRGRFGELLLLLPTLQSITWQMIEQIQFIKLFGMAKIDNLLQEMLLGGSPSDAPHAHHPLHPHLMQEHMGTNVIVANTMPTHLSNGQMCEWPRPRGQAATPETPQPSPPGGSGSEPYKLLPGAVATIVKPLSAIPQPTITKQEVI
Chain of Oxysterols receptor LXR-alpha (Homo sapiens) (Q13133 whole entry, looked up): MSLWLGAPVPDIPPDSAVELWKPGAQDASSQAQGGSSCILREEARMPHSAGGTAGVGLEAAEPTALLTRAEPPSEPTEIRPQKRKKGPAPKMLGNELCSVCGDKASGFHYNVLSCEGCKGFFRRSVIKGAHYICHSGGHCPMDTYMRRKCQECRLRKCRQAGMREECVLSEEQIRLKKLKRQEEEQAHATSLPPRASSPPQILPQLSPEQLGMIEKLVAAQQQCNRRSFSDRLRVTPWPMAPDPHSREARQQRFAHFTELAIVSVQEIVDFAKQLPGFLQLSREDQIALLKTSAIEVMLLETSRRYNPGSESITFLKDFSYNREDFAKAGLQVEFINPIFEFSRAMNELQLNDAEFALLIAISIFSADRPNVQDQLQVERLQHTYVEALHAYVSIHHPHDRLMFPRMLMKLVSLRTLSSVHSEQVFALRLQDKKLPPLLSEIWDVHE
Chain of Transcriptional activator Myb (Homo sapiens) (P10242 whole entry, looked up): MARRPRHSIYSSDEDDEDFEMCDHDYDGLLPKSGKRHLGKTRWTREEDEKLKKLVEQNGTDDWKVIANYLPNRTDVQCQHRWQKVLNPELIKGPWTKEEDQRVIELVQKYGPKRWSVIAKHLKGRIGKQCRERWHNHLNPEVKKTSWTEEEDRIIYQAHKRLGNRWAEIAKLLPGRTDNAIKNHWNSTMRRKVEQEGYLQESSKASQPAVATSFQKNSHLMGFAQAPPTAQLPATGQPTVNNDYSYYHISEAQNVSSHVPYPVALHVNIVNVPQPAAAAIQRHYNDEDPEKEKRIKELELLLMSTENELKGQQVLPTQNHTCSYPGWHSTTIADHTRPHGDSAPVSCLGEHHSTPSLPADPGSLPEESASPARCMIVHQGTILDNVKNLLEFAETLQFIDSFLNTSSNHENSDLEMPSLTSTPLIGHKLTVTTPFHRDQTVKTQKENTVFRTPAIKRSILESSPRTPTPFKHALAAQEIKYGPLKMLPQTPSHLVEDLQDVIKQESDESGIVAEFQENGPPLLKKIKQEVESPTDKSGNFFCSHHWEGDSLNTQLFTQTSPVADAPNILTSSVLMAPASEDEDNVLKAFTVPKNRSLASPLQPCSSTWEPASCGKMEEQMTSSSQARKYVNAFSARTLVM
Chain of Oxysterols receptor LXR-beta (Homo sapiens) (P55055 whole entry, looked up, the tested form may be a part): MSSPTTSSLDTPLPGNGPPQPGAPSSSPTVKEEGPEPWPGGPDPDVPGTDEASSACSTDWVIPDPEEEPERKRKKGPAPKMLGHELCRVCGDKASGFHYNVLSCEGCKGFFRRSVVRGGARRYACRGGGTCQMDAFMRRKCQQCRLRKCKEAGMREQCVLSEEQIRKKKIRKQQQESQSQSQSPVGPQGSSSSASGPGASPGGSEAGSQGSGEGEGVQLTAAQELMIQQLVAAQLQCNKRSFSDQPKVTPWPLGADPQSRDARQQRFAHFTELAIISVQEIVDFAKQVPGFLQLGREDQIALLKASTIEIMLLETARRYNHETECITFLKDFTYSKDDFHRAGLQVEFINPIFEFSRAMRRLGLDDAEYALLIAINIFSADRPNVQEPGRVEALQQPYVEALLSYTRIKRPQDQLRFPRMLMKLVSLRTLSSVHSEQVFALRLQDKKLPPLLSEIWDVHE
Chain of X-box-binding protein 1 (Homo sapiens) (P17861 whole entry, looked up, the tested form may be a part): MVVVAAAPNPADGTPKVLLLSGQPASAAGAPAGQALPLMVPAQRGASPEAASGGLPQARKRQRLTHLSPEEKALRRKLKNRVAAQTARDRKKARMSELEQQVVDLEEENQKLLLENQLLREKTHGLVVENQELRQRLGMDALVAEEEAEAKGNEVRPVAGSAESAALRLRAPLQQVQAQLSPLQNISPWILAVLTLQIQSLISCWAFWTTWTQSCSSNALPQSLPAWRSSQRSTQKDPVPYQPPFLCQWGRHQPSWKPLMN
Chain of Estrogen-related receptor gamma (Homo sapiens) (P62508 whole entry, looked up, the tested form may be a part): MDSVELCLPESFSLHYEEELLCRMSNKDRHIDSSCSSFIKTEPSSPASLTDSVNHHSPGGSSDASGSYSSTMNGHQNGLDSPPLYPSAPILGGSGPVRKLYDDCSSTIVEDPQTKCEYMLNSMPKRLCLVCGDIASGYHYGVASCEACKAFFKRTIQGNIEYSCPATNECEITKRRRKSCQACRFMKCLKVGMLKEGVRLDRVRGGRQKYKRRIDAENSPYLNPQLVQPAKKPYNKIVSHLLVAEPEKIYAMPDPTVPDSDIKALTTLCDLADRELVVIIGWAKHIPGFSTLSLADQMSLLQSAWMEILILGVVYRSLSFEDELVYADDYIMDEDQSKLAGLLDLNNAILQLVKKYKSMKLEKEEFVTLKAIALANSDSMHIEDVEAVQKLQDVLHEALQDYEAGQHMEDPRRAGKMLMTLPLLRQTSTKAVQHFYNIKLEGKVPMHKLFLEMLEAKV

O=C(O)CCC(=O)O
outcome [1]: inactive
outcome [2]: inactive
outcome [3]: inactive
outcome [4]: inactive
outcome [5]: inactive
outcome [6]: inactive
outcome [7]: inactive
outcome [8]: inactive
outcome [9]: inactive
outcome [10]: inactive

CC(C)(C)NC(=O)[C@H]1CC[C@H]2[C@@H]3CC[C@H]4NC(=O)C=C[C@]4(C)[C@H]3CC[C@]12C
outcome [1]: inactive
outcome [2]: inactive
outcome [3]: inactive
outcome [4]: inactive
outcome [5]: inactive
outcome [6]: inactive
outcome [7]: inactive
outcome [8]: inactive
outcome [11]: inactive
outcome [12]: inactive
outcome [9]: inactive
outcome [13]: inactive
outcome [14]: inactive
outcome [15]: inactive
outcome [10]: inactive

CCCCCCCCCCCC(C)=O
AC50 [1]: 161 µM (active)
AC50 [2]: 178 µM (active)
AC50 [3]: 166 µM (active)
outcome [4]: inactive
AC50 [5]: 11.6 µM (active)
outcome [6]: inactive
outcome [7]: inactive
outcome [8]: inactive
outcome [11]: inactive
outcome [12]: inactive
outcome [16]: inactive
outcome [10]: inactive

CC(=O)CCC=C(C)C
outcome [1]: inactive
outcome [2]: inactive
outcome [3]: inactive
outcome [4]: inactive
outcome [5]: inactive
outcome [6]: inactive
outcome [8]: inactive
outcome [17]: inactive
outcome [9]: inactive
outcome [14]: inactive
outcome [10]: inactive

CCCC/C=C/C=C\C=O
AC50 [1]: 100 µM (active)
outcome [2]: inactive
outcome [3]: inactive
AC50 [4]: 6.51 µM (active)
outcome [5]: inactive
AC50 [6]: 178 µM (active)
outcome [7]: inactive
outcome [8]: inactive
outcome [12]: inactive
outcome [13]: inactive
outcome [15]: inactive
outcome [10]: inactive

O=C(O)C(F)(F)C(F)(F)C(F)(F)C(F)(F)C(=O)O
outcome [1]: inactive
outcome [2]: inactive
outcome [3]: inactive
outcome [4]: inactive
outcome [5]: inactive
outcome [6]: inactive
outcome [8]: inactive
outcome [17]: inactive
outcome [12]: inactive
outcome [10]: inactive

CC(CCC(=O)O)(c1ccc(O)cc1)c1ccc(O)cc1
outcome [1]: inactive
outcome [2]: inactive
outcome [3]: inactive
outcome [4]: inactive
AC50 [5]: 16.4 µM (active)
outcome [6]: inactive
outcome [7]: inactive
outcome [8]: inactive
outcome [17]: inactive
outcome [11]: inactive
outcome [13]: inactive
outcome [16]: inactive
outcome [14]: inactive
outcome [15]: inactive
outcome [18]: inactive

CC=CC(=O)OCC(C)C
outcome [1]: inactive
outcome [2]: inactive
outcome [3]: inactive
outcome [4]: inactive
outcome [5]: inactive
outcome [6]: inactive
outcome [7]: inactive
outcome [8]: inactive
outcome [11]: inactive
outcome [12]: inactive
outcome [16]: inactive
outcome [14]: inactive
outcome [10]: inactive

CCCC(C)C(=O)OCC (centres undefined)
outcome [1]: inactive
outcome [2]: inactive
outcome [3]: inactive
outcome [4]: inactive
outcome [5]: inactive
outcome [6]: inactive
outcome [8]: inactive
outcome [17]: inactive
outcome [11]: inactive
outcome [14]: inactive
outcome [10]: inactive
